Screens from PubChem.
CYP2C9 inh = human CYP2C9 inhibition. inhibition, % at 5 µM. P11712. 96,000 tested, 20% active. CYP2C9 Supersomes, luciferin-H conversion, luminescence. AID 777;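 active means blocking of liver enzyme CYP2C9 beyond about 50% at 5 µM, limit read from the data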
CYP2C9 activ = activators of human CYP2C9; 96,000 tested, 1.4% active; activation factor at 5 µM; P11712; recombinant CYP2C9, luciferin-H conversion, luminescence; active compounds read high; factor 1 = untreated enzyme, 0 = blocked; AID 1024;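 active means activation factor of 2 or more for CYP2C9 at a 5 µM dose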
CYP2C19 act = activators of human cytochrome P450 2C19 | P33261 | recombinant CYP2C19, luciferin-H EGE luminescence; active compounds read high; 0 = fully inhibited enzyme, 1 = untreated enzyme | activation factor at 5 µM | 96,000 tested, under 10 active | AID 1025;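 active means activation factor of at least 2 at 5 µM in the primary screen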
Target sequence (P33261 whole entry, looked up): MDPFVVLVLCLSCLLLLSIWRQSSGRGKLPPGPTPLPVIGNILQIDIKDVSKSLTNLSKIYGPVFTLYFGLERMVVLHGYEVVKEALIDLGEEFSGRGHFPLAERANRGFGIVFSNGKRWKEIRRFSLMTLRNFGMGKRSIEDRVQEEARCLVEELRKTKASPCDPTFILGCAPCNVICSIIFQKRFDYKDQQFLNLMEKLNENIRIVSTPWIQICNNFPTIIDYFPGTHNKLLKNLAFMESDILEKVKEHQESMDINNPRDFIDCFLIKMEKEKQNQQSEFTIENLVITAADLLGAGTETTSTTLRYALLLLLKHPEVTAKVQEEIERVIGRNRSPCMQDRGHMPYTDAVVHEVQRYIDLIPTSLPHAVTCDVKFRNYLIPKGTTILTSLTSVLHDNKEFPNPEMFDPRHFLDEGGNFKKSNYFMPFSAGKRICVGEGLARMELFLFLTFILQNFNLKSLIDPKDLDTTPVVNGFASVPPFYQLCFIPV
CYP2C19 inhib = human CYP2C19 inhibition; CYP2C19 Supersomes, luciferin-H EGE luminescence, 30 min; inhibition, % at 5 µM; 96,000 tested, 21% active; AID 778;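 active means CYP2C19 inhibition above a set limit at 5 µM in the primary screen, cut at about 50% in these data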
Hits are given with their value; . = inactive. Hits are enriched below; roughly 31% of the tested compounds scored in any of these assays.

SMILES | CYP2C9 inh | CYP2C9 activ | CYP2C19 act | CYP2C19 inhib
O=C(OCn1nnc2ccccc2c1=O)C1COc2ccccc2O1 (stereo not drawn) | . | . | . | .
Cc1ccc(C(c2nnnn2C2CCCCC2)N2CCN3CCCC3C2)cc1 (stereo not drawn) | . | . | . | .
COc1ccccc1C(=O)Nc1ccc(S(=O)(=O)Nc2cc(C)on2)cc1 | . | . | . | .
CCCCCC(=O)Nc1nc(C)c(-c2csc(Nc3ccccc3OC)n2)s1 | . | . | . | .
O=C(Nc1cccc(-c2nc3ccccc3[nH]2)c1)c1ccco1 | 72 | . | . | 82
COC(=O)c1ccccc1NC(=O)CSc1nnc(-c2ccncc2)o1 | . | . | . | 68
COc1ccc(CN2C(=O)c3cccnc3C2Nc2cc(Cl)c(OC)cc2OC)cc1 (stereo not drawn) | . | . | . | .
Nc1nc(-c2ccccc2)cc(N2CCCCC2)n1 | . | . | . | 51
COC(=O)c1sc2cc(C(F)(F)F)cnc2c1-c1cccnc1 | 52 | . | . | .
CCOC(=O)CNC(=O)CSc1nc2cccnc2n1C | . | . | . | .
Cc1ccc2[nH]c(=O)c(CN(Cc3cccs3)Cc3nnnn3CC3CCCO3)cc2c1 (stereo not drawn) | . | . | . | .
Cc1ccc(CN2CCN(CC(=O)N3CCc4ccccc4C3)C2=O)cc1 | . | . | . | .
COc1cccc(NC2c3ccccc3C(=O)N2Cc2ccco2)c1 (stereo not drawn) | 57 | . | . | .
CC(C)(C)Nc1nc2nonc2nc1NC(C)(C)C | . | . | . | .
O=C(NCCc1ccccc1)c1cc(S(=O)(=O)N2CCOCC2)ccc1F | 54 | . | . | .
CC1CCCCN1C(=O)Cc1ccc(F)cc1 (stereo not drawn) | . | . | . | 75.0
CCCCn1nnnc1SCC(=O)c1ccc(C)c(C)c1 | . | . | . | 89.8
COC(=O)CSC(C(=O)Nc1ccc(C)c(C)c1)c1ccccc1 (stereo not drawn) | 59.6 | . | . | 91.6
COc1ccccc1N1C(=O)C2C3C=CC(C3)C2C1=O (stereo not drawn) | . | . | . | .
O=C(c1ccc(Cl)cc1)N(Cc1cccs1)C1CCS(=O)(=O)C1 (stereo not drawn) | . | . | . | .
CCOc1ccccc1NC(=O)CSc1nnnn1-c1ccccc1 | . | . | . | .
Cn1c(SCC(=O)NCc2ccco2)nnc1-c1c[nH]c2ccccc12 | . | . | . | 52
Cc1ccc(N2C(=O)CC(Nc3ccccc3)C2=O)cc1 (stereo not drawn) | . | . | . | 53.4
CCc1ccc(CCC(=O)Nc2nccs2)o1 | . | . | . | 58
O=C1CC(c2ccccc2)n2nc(N3C(=O)c4ccccc4C3=O)nc2N1 (stereo not drawn) | . | . | . | .
SMILES | CYP2C9 inh | CYP2C9 activ | CYP2C19 act | CYP2C19 inhib
CCOc1ccc(NC(=O)CN(C)c2nnnn2-c2ccccc2)cc1OCC | . | . | . | 72
Cc1ccc(C2N(c3ccccc3)C(=S)N3CCCN23)cc1 (stereo not drawn) | . | . | . | .
O=C(NCC(c1cccnc1)N1CCN(c2ccc(F)cc2)CC1)c1ccccc1 (stereo not drawn) | . | . | . | 54
COCCCNC(=O)CC(NS(=O)(=O)c1ccc(Cl)cc1)c1ccco1 (stereo not drawn) | 52 | . | . | 61
COc1cccc(-c2cn3nc4c(nc3n2)CCCC4)c1 | 50 | . | . | 96
COc1cc(-c2nc3cnccn3c2Nc2c(C)cccc2C)ccc1O | 53.1 | . | . | 99.1
O=C(NCc1ccco1)c1cnn2c(C(F)(F)F)cc(-c3cccs3)nc12 | 50.7 | . | . | .
COc1cccc(N2C(N)=NC(N)=NC2(C)C)c1 | . | . | . | .
CCOCCCn1c(SCC(=O)NCc2ccco2)nc2c(sc3ccccc32)c1=O | 66 | . | . | .
CC12CCC(C(=O)Nc3ccccc3)(C/C1=N\O)C2(C)C (stereo not drawn) | . | . | . | 78.3
COC(=O)C1=C(C)Nc2ncnn2C1c1ccc(OC(=O)c2ccccc2)cc1 (stereo not drawn) | . | . | . | .
Cc1sc(NC(=O)CSc2nnnn2C2CCCCC2)c(C#N)c1C | . | . | . | .
COc1ccccc1CN(Cc1cc2cc(C)cc(C)c2[nH]c1=O)Cc1nnnn1CC1CCCO1 (stereo not drawn) | 56.5 | . | . | 62.8
O=C(c1ccco1)n1nc(-c2ccccc2)nc1NCc1ccco1 | . | . | . | .
Cc1ccc(OCCCn2c(CO)nc3ccccc32)cc1 | 53 | . | . | 95
CC(CN1CCNCC1)(NS(=O)(=O)c1ccccc1)c1ccccc1 (stereo not drawn) | . | . | . | .
COc1ccccc1/C=N/NC(=O)C(NC(=O)c1ccccc1)=C(C)C | . | . | . | .
Cc1cccc(NC(=O)CCc2ccc(C)o2)c1 | . | . | . | 90
Cn1cccc1C(=O)C(=O)Nc1cccc(Cl)c1Cl | . | 2 | . | .
O=C(NCCCn1ccnc1)c1cc2c(s1)CCCCC2 | 72.7 | . | . | 93.1
CCOC(=O)NCc1cc(-c2nn(C)c(=O)c3ccccc23)ccc1C | 78 | . | . | 69
Cc1ccc(NC(=O)CCn2c(=O)oc3ccccc32)c(C)c1 | . | . | . | .
